Assay outcomes as filed in PubChem BioAssay.
VDR inhibitor: Inhibitors of the vitamin D receptor (VDR): qHTS | VDR-SRC2-3 peptide fluorescence polarization, 2 h | Vitamin D3 receptor (Homo sapiens), P11473 | AID 504847, 2011 | Potency, µM, without a hit: max response, negative = inhibition, hits mostly inhibitors | 400,000 compounds, 0.93% hits
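After 23 nl compound addition and a short centrifugation, plates sat for 2 hours at ambient temperature; polarization of fluorescence then indicated loss of VDR binding to peptide SRC2-3.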
Tau fluor cs: Counterscreen qHTS for Inhibitors of Tau Fibril Formation, Fluorescence Polarization; tau K18 P301L Alexa594 fluorescence, heparin fibrillization; 280,000 compounds, 0.93% hits; Potency, µM (top dose mostly 57.7 µM), without a hit: at the top dose activity change, negative = decrease; AID 1463, 2008; note: nearly all actives have a fitted effect of over 55% in size
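Human K18 P301L tau (15 uM unlabeled plus 0.24 uM Alexa 594-labeled, final) in 100 mM sodium acetate pH 7 was mixed with compound and 20 uM heparin and incubated 6 hr at 37 C.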
Sfp inh: qHTS Assay for Inhibitors of Bacillus subtilis Sfp phosphopantetheinyl transferase (PPTase) | 4'-phosphopantetheinyl transferase ffp (Bacillus subtilis), Q9F4F7 | Biochemical Sfp PPTase activity, qHTS | Potency, µM, inactives show largest response in the series, negative = inhibition, most hits filed as inhibitors | 310,000 compounds, 3.5% hits | AID 1490, 2009;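 note: the enzyme is Sfp with the accession as filed and its product quenches rhodamine fluorescence; 0% = enzyme reaction without inhibitor and -100% = no enzyme wells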
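Step 1, compound plus 15 nM Sfp-PPTase, 15 min, room temperature. Step 2, add rhodamine-CoA (5 uM) and BHQ-2-YbbR (12.5 uM). Step 3, read 525/598 nm fluorescence at 0 and 30 min.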
Tau FP inhib: qHTS for Inhibitors of Tau Fibril Formation, Fluorescence Polarization | Microtubule-associated protein tau (Homo sapiens), P10636 | K18 P301L tau heparin fibrillization, Alexa594 FP, 6 h | Potency, µM (highest dose often 57.7 µM), for the others: at the top dose activity, negative = inhibition, usual class: inhibitors | 280,000 compounds, 0.39% hits | AID 1468, 2008; note: nearly all actives have a fitted effect of over 55% in size
Target sequence (P10636 561-689 P618L limits assumed): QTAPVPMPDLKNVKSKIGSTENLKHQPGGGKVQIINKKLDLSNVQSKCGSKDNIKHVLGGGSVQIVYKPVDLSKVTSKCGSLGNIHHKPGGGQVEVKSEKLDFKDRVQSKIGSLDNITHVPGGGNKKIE
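Heparin (20 uM) drove fibril formation of recombinant tau K18 P301L, 15 uM unlabeled with 0.24 uM Alexa 594 label, for 6 hr at 37 C in 100 mM sodium acetate pH 7. Fluorescence polarization (555/632 nm) read 1 hr after 30 uM ThT.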
Tau ThT inhib: qHTS for Inhibitors of Tau Fibril Formation, Thioflavin T Binding; Potency, µM (series often up to 57.4 µM), for the others: at the highest dose activity, negative = inhibition, usual class: inhibitors; recombinant tau K18 P301L (four-repeat tau fragment), heparin-induced fibrillization, ThT fluorescence; AID 1460, 2008; Microtubule-associated protein tau (Homo sapiens), P10636; 270,000 compounds, 2.1% hits; note: nearly all actives have a fitted effect of over 55% in size
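Heparin-induced fibrillization of the P301L-mutant K18 repeat-domain fragment of human tau was followed by ThT binding in quantitative high-throughput format.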
PLK1 PBD block: qHTS for Inhibitors of PLK1-PDB (polo-like kinase 1 - polo-box domain): Primary Screen. Serine/threonine-protein kinase PLK1 (Homo sapiens), P53350. AID 720504, 2013. 360,000 compounds, 2.8% hits. Plk1 PBD binding of FITC phosphopeptide, fluorescence polarization. Potency, µM, for inactives: max response, negative = inhibition, usual class: inhibitors; note: series mostly up to about 57 µM; nearly all actives have a fitted effect of over 65% in size
Target sequence (P53350 whole entry, looked up, the tested form may be a part): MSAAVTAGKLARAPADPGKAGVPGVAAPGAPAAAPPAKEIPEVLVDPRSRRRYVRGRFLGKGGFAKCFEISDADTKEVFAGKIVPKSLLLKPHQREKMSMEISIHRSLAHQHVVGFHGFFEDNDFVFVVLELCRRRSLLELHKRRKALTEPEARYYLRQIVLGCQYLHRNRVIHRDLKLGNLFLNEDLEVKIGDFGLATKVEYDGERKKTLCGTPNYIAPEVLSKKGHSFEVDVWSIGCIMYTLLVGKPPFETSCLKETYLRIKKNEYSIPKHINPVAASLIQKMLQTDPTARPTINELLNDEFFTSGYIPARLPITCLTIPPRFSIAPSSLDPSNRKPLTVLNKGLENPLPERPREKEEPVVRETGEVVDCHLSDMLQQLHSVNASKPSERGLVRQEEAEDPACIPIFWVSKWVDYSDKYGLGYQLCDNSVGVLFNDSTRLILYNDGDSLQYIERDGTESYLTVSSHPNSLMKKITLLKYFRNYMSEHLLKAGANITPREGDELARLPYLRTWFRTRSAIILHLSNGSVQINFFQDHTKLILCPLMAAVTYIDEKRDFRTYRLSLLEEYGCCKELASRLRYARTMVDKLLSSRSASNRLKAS
Numbers without * were called inactive; ? = inconclusive; . = no result shown; [ ] = remark or other dose. Rows were chosen to be rich in hits. Some 6% of all compounds tested hit in one or more screens of this group. Calls come from the whole dose curve; as a rule, active = well fitted curve in the direction sought with a large enough effect; inconclusive = small, poorly fitted or top-dose-only effect, or another doubt; inactive = no such curve, though single readings can be large; an effect the other way counts as inactive or inconclusive. Unless noted, % is set by controls: 0 for no effect and ±100 for the full control effect; potency is the fitted concentration of half-maximal effect.

SMILES	VDR inhibitor	Tau fluor cs	Sfp inh	Tau FP inhib	Tau ThT inhib	PLK1 PBD block
CC(=O)N1CCN(C2=NC(=O)/C(=C/c3ccc(OS(=O)(=O)c4ccccc4)cc3)S2)CC1	50.1µM*	.	-2.9%	.	.	-20.2%
CCN(C(=O)COC(=O)c1cccc(S(=O)(=O)NCc2ccccc2)c1)c1ccccc1	-5.8%	.	.	.	.	-6.4%
CCCc1nc(SCC(=O)N2CCc3ccccc32)c2c(=O)n(C)c(=O)n(C)c2n1	.	-4.7%	16.3%	-8.7%	-3.6%	.
Cc1ccc([N+](=O)[O-])cc1S(=O)(=O)NCCc1c(C)[nH]c2c(C)cccc12	-7.6%	-20.7%	-11.5%	12.2%	-16.8%	-7.6%
Cc1ccc(C)c(NC(=S)NC(NC(=O)Cc2ccccc2)C(Cl)(Cl)Cl)c1 (centres undefined)	-21.9%	-15.2%	-7.8%	?	-10.5%	?
COc1ccc(O)c(C(=O)C2c3ccccc3C(=O)N2c2ccc(C)cc2)c1 (centres undefined)	-15.6%	-27.3%	22.4µM*	-7.9%	-9.5%	?
COc1ccc(/C=N/OCC(=O)N=Nc2c(O)[nH]c3ccc(Br)cc23)cc1OC	7.5%	?	-13.9%	?	17.8µM*	-4.6%
CCN(CC(=O)Nc1ccccc1C(F)(F)F)CC(=O)c1[nH]c(C)c(C(C)=O)c1C	.	.	.	.	.	-12.8%
CC(=O)Nc1ccc(/C=C/c2ccc3c([N+](=O)[O-])cccc3n2)cc1	-16.3%	-10.7%	19.8%	13.7%	1.41µM*	-2.8%
CSCCC(NS(=O)(=O)c1ccc2c(c1)oc(=O)n2C)C(=O)NCc1ccc(F)cc1 (centres undefined)	-19.5%	-7.2%	.	-3.1%	1.2%	.
COc1ccc2nc(N3C(=O)CNC3=S)sc2c1	9.1%	-19.1%	-28.7%	5.4%	.	-0.6%
O=C(N/N=C/c1ccc(OCc2ccccc2)cc1)c1ccncc1	-1.0%	-19.1%	13.6%	-12.8%	?	-8.8%
COc1cccc2c1C(=O)c1c(O)c3c(c(O)c1C2=O)C[C@](O)(C(=O)CO)C[C@@H]3O[C@H]1C[C@H](N)[C@@H](O)[C@H](C)O1	5.2%	.	10.8%	.	.	.
COC(=O)CCC(=O)Nc1cc(S(=O)(=O)Nc2ccc(Cl)cc2)ccc1N1CCOCC1	-16.8%	-7.6%	-16.1%	-8.4%	-0.3%	15µM*
COC(=O)Cn1c(=O)c(C)nc2ccccc21	-17.9%	8.6%	9.8%	0.3%	5.9%	29.9µM*
CCC(C)(C)C1CCc2c(sc(NC(=O)c3ccccc3C(=O)O)c2C#N)C1 (centres undefined)	-25.1%	-11.7%	0.9%	2.4%	?	26.7µM*
CC1CCCCC12NC(=O)N(CC(=O)OCC(=O)N(C)C1CCCCC1)C2=O (centres undefined)	-8.6%	.	.	.	.	0.1%
CCc1nc2ccc(C(=O)Nc3cccc(OCC(=O)N(C)C)c3)cn2c1N(CCC(C)C)CCN(C)C	.	.	.	.	.	0.0%
CCN(CC)C(=O)c1sc2c(c1C)c(=O)n(-c1ccc(Cl)c(Cl)c1)c(=O)n2Cc1cc(=O)n2ccccc2n1	-6.9%	11.3%	.	2.0%	19.0%	.
COc1ccc(OCc2nc3ccccc3n2Cc2ccccc2Cl)cc1	-9.7%	-16.0%	.	-3.0%	-19.3%	.
COc1cc(OC)c2c(-c3ccccc3)cc(=O)oc2c1C(CCN1CCCC(C)C1)c1ccc2c(c1)OCO2 (centres undefined)	2.7%	-1.1%	?	7.0%	-5.3%	4.2%
Nc1nc(=S)c2ncn(C3CCCC3)c2[nH]1	-19.8%	-11.7%	12.6µM*	2.0%	-9.9%	-11.2%
COCCNC(=S)N(CCc1c(C)[nH]c2ccc(Cl)cc12)Cc1cccs1	-14.3%	8.91µM*[quencher]	19.8%	9.4%	-17.3%	-5.0%
O=S(=O)([N-]c1nc2ccccc2nc1-[n+]1ccccc1)c1ccccc1	-17.0%	0.5%	8.5%	0.5%	-3.6%	5.8%
Cn1c(=O)[nH]c(=O)c2c1[nH]c(=S)n2CCCc1ccccc1	39.8µM*	.	14.1µM*	.	.	29.9µM*
SMILES	VDR inhibitor	Tau fluor cs	Sfp inh	Tau FP inhib	Tau ThT inhib	PLK1 PBD block
Cc1sc2nc(SCc3ccc(C(=O)O)cc3)n(Cc3ccco3)c(=O)c2c1C	89.1µM*	1.4%	-23.6%	?	?	26.7µM*
COCCCn1c(Cc2csc(Nc3ccccc3)n2)nnc1SCC(N)=O	7.8%	-4.3%	31.6µM*	-0.4%	-6.2%	?
CC(C)C1C(=O)NC(=S)N1S(=O)(=O)c1ccc(C(C)(C)C)cc1 (centres undefined)	-18.4%	-13.1%	3.7%	-2.5%	-6.0%	23.8µM*
Cc1ccc(NC(=O)CSc2nncn3c2cc2sccc23)cc1F	12.2%	-18.0%	.	-16.2%	7.9%	.
CCOC(=O)C1=C(CSc2nc3c(cc2C#N)CN(C)CC3)OC(N)=C(C#N)C1c1ccc(Cl)cc1 (centres undefined)	6.8%	?	-30.8%	-16.0%	20µM*	?
CCOc1ccc(CNC(=O)Cn2nc(C)c3c(C)n(-c4ccc(C)cc4)nc3c2=O)cc1	-19.3%	3.1%	-13.5%	-3.1%	6.3%	29.9µM*
CC1=C(C(N)=O)C(c2ccc(C)cc2)n2nc(SCc3ccccc3F)nc2N1 (centres undefined)	-26.8%	-1.3%	.	4.6%	5.6%	.
COc1ccc(C(=O)N2CCCC(N3CCN(c4ccccc4F)CC3)C2)c(OC)n1 (centres undefined)	?	.	-1.0%	.	.	29.9µM*
COc1ccc(-c2nc3ccc(Br)cn3c2Cc2ccccc2)cc1OC	.	.	.	.	.	-2.8%
Cc1ccc2c(c1)sc1nc(=O)ccn12	-27.2%	.	12.0%	.	.	15µM*
O=C(CCN1C(=O)/C(=C\C=C\c2ccccc2)SC1=S)Nc1cccc(C(=O)O)c1	-3.2%	.	-28.3%	.	.	26.7µM*
O=C(NC(=S)Nc1ccccc1)c1cccs1	10.9%	.	44.7µM*	.	.	-4.4%
COc1ccc(CC(=O)c2c(O)cc(O)cc2O)cc1OC	-3.2%	?	-16.3%	6.8%	-12.3%	-1.6%
CC(=O)C1CCC2C3CCC4=CC(=O)CCC4(C)C3(F)C(O)CC12C (centres undefined)	-5.5%	.	.	.	.	7.0%
COc1ccc(CNC(=O)[C@H](C)NC(=O)C2CC(=O)N(c3ccc(OC)cc3)C2)cc1 (some centres undefined)	?	.	11.6%	.	.	26.7µM*
CC(=O)Oc1ccc2oc(/C=C/N(C)C)c([N+](=O)[O-])c2c1	10.4%	-15.7%	8.7%	10.2%	28.2µM*	-3.2%
O=[N+]([O-])c1ccccc1/C=N/N1CCN(c2ccc(Cl)cc2)CC1	-9.3%	?	4.9%	4.9%	11.2µM*	-3.7%
Cc1cc(C(=O)CSc2nnnn2-c2ccc(O)cc2)c(C)n1C	5.6%	4.8%	-6.2%	-10.0%	4.8%	23.8µM*
